Source: PubChem BioAssay
TDP1 block – qHTS Assay for Inhibitors of Tyrosyl-DNA Phosphodiesterase (TDP1) | 350,000 tested, 0.28% active | Potency, µM (titrated, usually from 130 µM), without a hit: at the highest dose activity change, negative = inhibition, usual class: inhibitors | recombinant TDP1, AlphaScreen DNA substrate cleavage | AID 485290, 2010 | Tyrosyl-DNA phosphodiesterase 1 (Homo sapiens), Q9NUW8; note: potency is the fitted concentration of half-maximal effect; % is set by controls: 0 for no effect and ±100 for the full control effect; nearly all actives have a fitted effect of over 40% in size
Target sequence (Q9NUW8 whole entry, looked up): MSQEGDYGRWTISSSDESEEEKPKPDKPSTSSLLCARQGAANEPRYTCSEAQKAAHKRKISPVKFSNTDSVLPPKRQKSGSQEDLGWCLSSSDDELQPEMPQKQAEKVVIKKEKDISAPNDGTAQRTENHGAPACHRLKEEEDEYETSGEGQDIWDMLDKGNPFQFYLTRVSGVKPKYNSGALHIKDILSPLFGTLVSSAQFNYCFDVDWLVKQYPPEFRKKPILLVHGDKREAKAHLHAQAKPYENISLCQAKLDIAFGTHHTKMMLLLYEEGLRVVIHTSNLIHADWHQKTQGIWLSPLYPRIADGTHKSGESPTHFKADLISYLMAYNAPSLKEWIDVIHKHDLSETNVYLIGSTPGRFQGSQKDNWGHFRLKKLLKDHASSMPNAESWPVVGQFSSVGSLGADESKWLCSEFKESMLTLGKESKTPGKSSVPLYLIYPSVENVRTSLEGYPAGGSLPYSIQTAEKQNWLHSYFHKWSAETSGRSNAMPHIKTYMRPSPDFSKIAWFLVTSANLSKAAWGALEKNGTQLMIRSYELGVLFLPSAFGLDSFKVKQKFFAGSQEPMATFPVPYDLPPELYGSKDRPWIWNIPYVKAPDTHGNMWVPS
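Signal: AlphaScreen proximity between streptavidin donor and anti-FITC acceptor beads on intact substrate. Reaction: Tdp1 1 nM, substrate 15 nM final, 5 min RT after 15 min compound preincubation.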
TDP1 cell CPT – qHTS for Inhibitors of human tyrosyl-DNA phosphodiesterase 1 (TDP1): qHTS in cells in presence of CPT; 420,000 tested, 12% active; AID 686979, 2013; Potency, µM (doses to about 46.2 µM), for inactives: top-dose activity change, negative = growth inhibition, hits mostly inhibitors; chicken DT40 Tdp1-/-;hTDP1 cells + 20 nM CPT, ATP luminescence, 48 h; note: potency is the fitted concentration of half-maximal effect; % is set by controls: 0 for no effect and ±100 for the full control effect; nearly all actives have a fitted effect of over 55% in size
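Chicken DT40 Tdp1-/- cells complemented with human TDP1, 400 cells/well, exposed to compounds plus 20 nM camptothecin for at least 48 h at 37 C; viability read as ATP content by CellTiter-Glo luminescence.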
TDP1 cell noCPT – qHTS for Inhibitors of human tyrosyl-DNA phosphodiesterase 1 (TDP1): qHTS in cells in absence of CPT | Potency, µM (highest dose often 46.2 µM), inactives show top-dose activity change, negative = growth inhibition, hits mostly inhibitors | DT40 Tdp1-/- hTDP1 cells, no CPT, ATP luminescence, 48 h | 420,000 tested, 15% active; note: potency is the fitted concentration of half-maximal effect; % is set by controls: 0 for no effect and ±100 for the full control effect; nearly all actives have a fitted effect of over 55% in size
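Chicken DT40 Tdp1-/- cells complemented with human TDP1, screened without camptothecin (DMSO vehicle only), 400 cells/well. Compounds pin-transferred, cells incubated at 37 °C for at least 48 hr. Growth read as ATP-dependent luminescence (CellTiter-Glo, 30 min at RT).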
HepG2 tox – qHTS for Inhibitors of TGF-b: Cytotox Counterscreen; HepG2 CAGA-GFP viability, ATP luminescence, 18 h; Potency, µM (titrated, usually from 46.1 µM), for inactives: at the top dose activity change, negative = cytotoxicity, usual class: cytotoxic; 410,000 tested, 0.76% active; AID 588856, 2011; note: potency is the fitted concentration of half-maximal effect
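HepG2 CAGA-GFP cells (1000/well, DMEM with 1% FBS) received compound, then TGF-beta at 500 pg/mL final, and were incubated 18 hours at 37 degrees C. Viability was read by CellTiter-Glo luminescence. Media-only wells were set as complete cell-killing and DMSO as no toxicity.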
TGFb inhibitor – qHTS for Inhibitors of TGF-b; HepG2 CAGA-GFP TGF-b/SMAD3 reporter, GFP fluorescence, 18 h; TGF-beta stimulated, 500 pg/mL final; Potency, µM (series often up to 46.1 µM), for the others: at the highest dose activity, negative = inhibition, usual class: inhibitors; 410,000 tested, 1.2% active; note: potency is the fitted concentration of half-maximal effect; % is set by controls: 0 for no effect and ±100 for the full control effect; nearly all actives have a fitted effect of over 65% in size
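Cell-based qHTS in HEPG2 carrying a CAGA-GFP Smad reporter; compounds added before 500 pg/mL final TGF-beta, 18 h incubation at 37 degrees C, GFP fluorescence quantified per cell by imaging cytometry.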
IL-1B inflam inh – qHTS for Inhibitors of Inflammasome Signaling: IL-1-beta AlphaLISA Primary Screen. THP-1 LPS/ATP IL-1B secretion, AlphaLISA, 16 h; active compounds read low. 360,000 tested, 4.7% active. activity change, % at 57.5 µM; in the data active = activity change below about -50%; inconclusive = mostly about -30% to -49%; note: % is set by controls: 0 for no effect and ±100 for the full control effect
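THP-1 cells pretreated 1 hr with compounds (up to 57.5 uM final), then stimulated with LPS (250 ng/mL final) plus ATP (1.25 mM final); secreted IL-1B measured by AlphaLISA after 16 hr, decreased signal indicating inhibition.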
Numbers without * were called inactive; i = inactive; ? = inconclusive; . = no result shown; [ ] = another dose, or the depositor's remark. A selection: hits, their analogues and other compounds. The true share with any hit is near 18%. Unless noted, calls come from the whole dose curve; as a rule, active = well fitted curve in the direction sought with a large enough effect; inconclusive = small, poorly fitted or top-dose-only effect, or another doubt; inactive = no such curve, though single readings can be large; an effect the other way counts as inactive or inconclusive.

SMILES	TDP1 block	TDP1 cell CPT	TDP1 cell noCPT	HepG2 tox	TGFb inhibitor	IL-1B inflam inh
O=C(c1cnsn1)N1CCOc2ccc(CN3CCOCC3)cc2C1	.	12.5%[9.04 µM]	-13.0%	.	.	.
Clc1ccc(-n2nnnc2-c2ccccc2)cc1	-1.0%	-15.0%	-10.3%	-5.2%	-2.9%	-6.3
CCn1c(SCC(=O)Nc2cc(C)on2)nc2c([nH]c3ccccc32)c1=O	1.1%	?	18.4µM*	2.4%	8.7%	i
O=C(N/N=C/c1sc(N2CCOCC2)nc1-c1ccccc1)c1cccc(S(=O)(=O)N2CCCC2)c1	-2.6%	2.59µM*	4.61µM*	-17.7%	?	55.9
CC(C)[C@H](NC(=O)[C@H](CCCCN)NC(=O)[C@@H](NC(=O)[C@@H]1CCCN1C(=O)[C@H](CCCN=C(N)N)NC(=O)[C@H](CCCN=C(N)N)NC(=O)[C@H](CCCCN)NC(=O)[C@H](CCCCN)NC(=O)CNC(=O)[C@@H](NC(=O)[C@@H]1CCCN1C(=O)[C@@H](N)CCCCN)C(C)C)C(C)C)C(=O)N[C@@H](Cc1ccc(O)cc1)C(=O)N1CCC[C@H]1C(=O)O	5.6%	.	.	.	.	.
COC(=O)c1c(-c2cccs2)csc1NC(=O)COc1c(C)ccc(C)c1C	-9.9%	?	?	-24.5%	-1.5%	.
CC(C)CCCC(C)NC(=O)c1cc(S(=O)(=O)N2CCCCC2)ccc1N1CCOCC1 (stereo not drawn)	0.0%	23.1µM*	13µM*	-4.5%	?	-25.8
COc1ccccc1CNC(=O)c1cc(-c2ccccc2)n[nH]1	5.6%	-6.0%	?	-36.2%	26.1%	.
C=CC1=C(C)C2=CC3=NC(=C(CC(=O)[O-])C4=NC(=C(C)C4=C([O-])[O-])C=c4[n-]c(c(C)c4CC)=CC1=N2)C(CCC(=O)[O-])C3C.[Cu+2].[Na+].[Na+].[Na+] (stereo not drawn)	.	?	-28.3%	.	.	.
COc1ccc(Cc2nc3ccc(C(=O)NCc4cc(C)no4)cc3o2)cc1OC	2.0%	?	?	-4.1%	0.0%	24.7
CCOC(=O)N1CCN(C(=O)COc2ccc(S(=O)(=O)NC3CCCCC3)cc2C)CC1	-1.1%	?	18.4µM*	0.8%	?	1.1
CCOc1ccccc1NC(=O)c1nn(C)c2c1CSc1ccccc1-2	11.4%	?	18.4µM*	-2.2%	-11.3%	.
O=C(COC(=O)c1cc(Br)ccc1O)Nc1cccnc1Cl	-12.1%	-4.3%	1.4%	-21.3%	-0.4%	1.4
COc1cc(/C=N/NC(=O)COc2ccc(-n3cnnn3)cc2)ccc1OCC(N)=O	-7.7%	1.3%	-8.8%	1.2%	18.9%	38.3
CCCCNC(=O)c1ccc2c(=O)n(Cc3ccc(OC)cc3)c(=O)[nH]c2c1	0.0%	-2.2%	-18.2%	5.4%	-18.6%	.
Cc1ccc(NC(=O)C2CCC2)cc1S(=O)(=O)N1CCCCCC1	0.4%[0.505 µM]	?	25.9µM*	-11.0%	-14.0%	-7.6
COc1ccc(-c2cc3ccccc3oc2=O)cc1NC(=S)NC(=O)c1ccc2c(c1)OCCO2	2.0%	11.6µM*	9.2µM*	-25.9%	-1.9%	-14.8
Cc1ccccc1-c1cc(C(=O)NCc2cccc(C(F)(F)F)c2)nn1CC1CC(c2cccc([N+](=O)[O-])c2)=NO1 (stereo not drawn)	0.7%	?	23.1µM*	2.8%	-31.7%	-0.6
CCCn1cnc2cc(NCc3ccc(OC)cc3OC)ccc21	7.3%	16.4µM*	23.1µM*	-31.7%	?	.
O=[N+]([O-])c1ccc2c(c1)C(N1CCOCC1)/C(=C/COc1ccc(F)cc1)O2 (stereo not drawn)	0.0%	-29.7%	?	-48.6%	?	?
CNC(=O)c1sc(N2N=C3/C(=C/c4ccccc4)CCCC3C2c2ccccc2)nc1C (stereo not drawn)	2.0%	?	12.6µM*	-37.0%	-4.3%	-12.3
O=C(NC1CCCCCC1)C1CCC(CNS(=O)(=O)c2cccc3cccnc23)CC1 (stereo not drawn)	.	-26.2%	-17.8%	-22.6%	2.7%	.
